Sampled rows, rich in hits. Any-hit rate of the full collection: about 3%.
12-LOX inh = blocks human arachidonate 12S-lipoxygenase | P18054 | purified 12hLO, xylenol orange hydroperoxide absorbance | Potency, µM (top dose mostly 108 µM), for inactives: at the highest dose activity change, negative = inhibition, actives largely listed as inhibitors | actives 1.1% (n = 580,000) | AID 1671190; active = well fitted inhibition curve with a large enough effect; inconclusive = small, poorly fitted or top-dose-only effect, or another doubt; inactive = no such curve, though single readings can be large or run the other way; note: potency is the fitted concentration of half-maximal effect; % is set by controls: 0 for no effect and ±100 for the full control effect
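Hydroperoxide product was detected by ferrous iron/xylenol orange as the 573 to 405 nm absorbance ratio. Arachidonic acid at 40 uM (final) was turned over for 30 min at room temperature by 150 nM human 12hLO, pH 7.0 Hepes buffer, after 15 min compound preincubation.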
BCR signal inh = chronic active BCR signaling inhibition; actives 0.05% (n = 340,000); ABC-DLBCL IkBa-CBG/CBR reporter, luminescence ratio, 4 h; Potency, µM (titrated, usually from 46.1 µM), for the others: top-dose activity change, negative = inhibition, hits mostly inhibitors; active = well fitted inhibition curve with a large enough effect in the signal ratio, with a control signal flat, not every such curve was filed as active; inconclusive = small, poorly fitted or top-dose-only effect, or effect the other way, or a change in a side signal; the % refers to the signal ratio;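 note: potency is the fitted concentration of half-maximal effect; plate controls were basal doxycycline-induced cells for no effect and cells given 10 µM MG132 for full effect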
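TMD8 ABC-DLBCL cells carrying doxycycline-inducible green luciferase fused to IkappaBalpha plus unfused red luciferase were exposed to compounds (up to 46 uM) for 4 hrs at 37C. Activity came from the overlap-corrected green/red luminescence ratio.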
KCNH2 WT inh = inhibitors of human wildtype KCNH2 potassium channel; Q12809; activity change, % at 1.84 µM; actives 0.37% (n = 340,000); U2OS, BacMam KCNH2, thallium flux FluxOr; active compounds read low;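 active = maximum activity change below -70%; inconclusive = maximum activity change between -70% and -50%; inactive = maximum activity change above -50%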; note: % is set by controls: 0 for no effect and ±100 for the full control effect
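U2OS cells transduced with wild-type KCNH2 virus are loaded with FluxOr dye for 45 min, and thallium flux is measured in kinetic reads before and after stimulation buffer. Rate constants are normalized to DMSO controls.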
LDHA block = blocks human lactate dehydrogenase A. P00338. purified LDHA, NADH/diaphorase-resazurin fluorescence; active compounds read low. activity change, % (values are at about 110 or 230 µM). actives 0.15% (n = 480,000). AID 1347041; in the data active = activity change below about -30%; inconclusive = mostly about -25% to -30%;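 note: plate controls were DMSO wells for no effect and wells without enzyme for full effect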
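Remaining NADH was detected by diaphorase (0.133 mg/mL) converting 37 µM resazurin to fluorescent resorufin, read at 0 and 20 minutes. The preceding 5-minute room-temperature reaction used 2 nM LDHA, 0.2 mM sodium pyruvate and 0.06 mM NADH at pH 7.4.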
ClpP mod = qHTS Assay for Activators of ClpP. purified B. subtilis ClpP, FRET peptide cleavage, 20 min. Potency, µM (highest dose often 57.5 µM), for the others: at the highest dose activity change, negative = active. actives 1.9% (n = 340,000). ATP-dependent Clp protease proteolytic subunit (Bacillus subtilis (strain 168)), P80244; active = well fitted falling curve with a large enough effect; inconclusive = small, poorly fitted or top-dose-only effect; inactive = no such curve, though single readings can be large or run the other way; note: potency is the fitted concentration of half-maximal effect; the source files actives as falling curves though it sought activators and does not explain the sign; nearly all actives have a fitted effect of over 65% in size
Target sequence (P80244 whole entry, looked up): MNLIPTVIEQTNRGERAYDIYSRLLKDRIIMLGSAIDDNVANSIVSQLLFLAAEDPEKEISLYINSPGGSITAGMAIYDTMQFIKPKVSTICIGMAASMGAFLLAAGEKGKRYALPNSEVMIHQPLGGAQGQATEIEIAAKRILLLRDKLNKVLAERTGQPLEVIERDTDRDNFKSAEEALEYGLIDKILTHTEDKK
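FRET quenching reversal measured ClpP activation: 10 microg/mL B. subtilis ClpP at pH 8 with the FRET-FV decapeptide, read at 430 nm after 320 nm excitation. The 20-min minus 0-min signal was scaled between DMSO/no-enzyme wells and ADEP (5.8 microM final).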
KCNH2 3.1 block = inhibitors of human KCNH2 3.1 potassium channel isoform; U2OS KCNH2 3.1, thallium flux FluxOr; active compounds read low; activity change, % (tested at about 1.8 µM); actives 0.95% (n = 340,000); AID 720553;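 active = maximum activity change below -70%; inconclusive = maximum activity change from -70% to -50%; inactive = maximum activity change above -50%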;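 note: thallium influx rate constant from kinetic fluorescence after stimulation buffer; % is set by controls: 0 for no effect and ±100 for the full control effect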
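U2OS cells transduced with KCNH2 3.1 mutant virus (1.77 x 10^8 /mL, 4 h), plated overnight at 37 C, loaded 45 min with FluxOr dye plus Red40 quencher. Thallium flux rate constant from kinetic reads after stimulation buffer, normalised to controls.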
An asterisk follows results filed as active; u = inconclusive; x = not tested or not shown; [ ] = dose if it differs, or a comment.

SMILES | 12-LOX inh | BCR signal inh | KCNH2 WT inh | LDHA block | ClpP mod | KCNH2 3.1 block
CNC(=O)NC(=O)CN(C)C1CCCCCC1 | -0.4% | x | x | 7.8 | x | x
Cc1cc(C(=O)N2CCOC[C@H](Oc3cnccn3)C2)c(C(F)(F)F)o1 | 40.3%[176 µM] | x | x | x | x | x
COc1ccc(-c2cc(C(=O)NC(C)(CO)CO)c3ccccc3n2)cc1 | u | x | x | 2.4 | x | x
Cc1cccn2c(/C=N/OCc3cccc(F)c3)c(-c3ccc(Cl)cc3)nc12 | -0.3% | -2.0% | 5.5 | -4.1 | 22.4µM* | 0.7
COc1ccc(CNCCC(c2ccc(F)cc2)c2ccc(OC)cc2)cc1 (stereo not drawn) | u | -3.5% | -132.5* | 7.2 | 28.2µM* | -87.3*
CC(C)COc1ccc(S(=O)(=O)NNC(=O)c2cc3ccccc3o2)cc1 | 22.4µM* | 3.8% | 20.8 | -1.7 | 1.0% | -3.0
Cc1nc(N2CCCC2)cc(N2CCN(C(=O)c3ccc(C(F)(F)F)cc3)CC2)n1 | -10.9% | x | x | 1.2 | x | x
CC(=O)N1CC2(CCN(Cc3cccc(C(N)=O)c3)C2)Cc2ccccc21 (stereo not drawn) | 4.4%[6.33 µM] | x | x | x | x | x
CC(C)(C)OC(=O)NCCc1nnc(SCc2cccc(Cl)c2)o1 | 177.1% | -1.8% | 0.4 | 1.5 | x | 8.0
S=C(NCCSc1ccc(Cl)cc1)Nc1ccc(Nc2ccccc2)cc1 | 35.5µM* | x | x | 7.5 | x | x
CC(C)c1cc(-c2cc(C(=O)NCc3ccccc3)on2)nc(NC2CCCC2)n1 | -3.4% | 16.6% | 3.5 | 3.2 | u | -3.6
CCOc1cc(/C=C2\C(=O)ON=C2c2ccccc2)ccc1OC | 12.6µM* | 10.6% | -5.2 | -60.9* | 0.5% | -1.5
O=S1(=O)CCN(Cc2cn(C[C@H]3C[C@@H](NCc4ccc(F)cc4)[C@H](O)[C@@H]3O)nn2)CC1 | 12.6µM* | x | x | x | x | x
CCCCCn1c(=O)c(Cc2ccccc2)c(O)c2ccccc21 | 4.9% | 10.3% | -4.4 | -0.2 | 14.1µM* | -16.0
COc1ccc(-n2cc(CNCCc3nc(C)cc(C)n3)c(-c3ccccc3Cl)n2)cc1 | -5.7% | u | -12.8 | -5.7 | x | -49.3
COc1cc(NS(=O)(=O)c2cc(C(=O)N3CCCCCC3)cs2)cc(OC)c1 | -3.4% | x | x | -10.4 | x | x
COc1cccc(CNC(=O)c2ccc(OCC(=O)N3CCOCC3)c(OC)c2)c1 | u | u | 1.6 | -4.5 | x | -2.6
O=C(Nc1ccccc1O)c1csc(NC2CC2)n1 | -12.7% | x | x | 0.2 | x | x
CCOC(=O)CS(=O)(=O)c1nc(-c2ccc(F)cc2)cc(C(F)(F)F)n1 | 72.4% | u | -4.8 | -4.1 | 22.4µM* | 3.9
O=C(Nc1ccccc1C(=O)O)c1cccc(NS(=O)(=O)c2ccc(Br)cc2)c1 | 39.8µM* | -4.6% | -14.0 | -3.5 | -2.1% | -8.2
COC(=O)C1=C(C)N(Cc2ccccc2)C(=S)N[C@H]1c1cccc(F)c1 | u | u | -3.8 | -6.4 | -0.9% | -23.0
O=[N+]([O-])c1cc(Cl)c(O)c2ncccc12 | 5.62µM* | u | 2.5 | 19.7 | x | -7.9
COc1cccc(CN2CC(C(=O)NCCCc3ccc(C)cc3)CCC2=O)c1 (stereo not drawn) | 10.3% | 5.4% | 7.1 | -0.3 | 0.3% | -86.0*
CCc1cc(=O)oc2cc(OCC(N)=O)c(Cl)cc12 | -24.8% | 0.3% | 0.7 | -6.9 | 31.6µM* | 6.4
CC(C)CC(NC(N)=O)C(=O)NCCc1ccc(C(F)(F)F)cc1 (stereo not drawn) | u | x | x | 0.3 | x | x
COc1ccc(-c2nc(-c3ccc(Br)o3)no2)cc1 | -26.0% | 14.3% | 2.7 | -12.7 | -3.4% | -12.3
O=C(Nc1ccc2ccccc2c1)c1cn(-c2ccccc2)nc1-c1cccs1 | 0.0% | -0.2% | -1.2 | -1.6 | 31.6µM* | -14.5
CCCCOc1ncnc2c1[nH]c1ccccc12 | 35.2% | 3.1% | 4.3 | -12.8 | 17.8µM* | 1.8
Cc1ccc2[nH]c3c(NCc4ccco4)ncnc3c2c1 | -15.6% | 8.4% | 2.1 | 1.7 | 17.8µM* | 2.4

Bioassay records (PubChem)
